In all, about 320,000 compounds went through this assay and about 2,100 (0.66%) were called active. Not shown: some 53% with an inconclusive outcome. The call rests on the fitted dose curve; in most records, active means well fitted inhibition curve with a large enough effect in the signal ratio, with a control signal flat (not every such curve was filed as active); inconclusive means small, poorly fitted or top-dose-only effect, or effect the other way, or a change in a side signal; inactive means flat fitted curve, though single readings scatter; the % refers to the signal ratio. For the sample, actives were picked, then their nearest neighbours and some compounds at random.
Potency means the concentration at half of the fitted maximal effect.

This assay can be described thus: qHTS Assay for Lipid Storage Modulators in Drosophila S3 Cells.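 On cell number change: cells counted by Cell Tracker Red CMTPX staining in the red channel.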 The following applies: BODIPY lipid droplet fluorescence, 18-24 h, cells fed with added oleic acid; cell number change: measured here: cell count max response; series mostly up to 46.1 µM. The method, boiled down: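 Laser-scanning cytometry quantifies lipid droplet accumulation (500–530 nm total intensity; droplet/cell object ratio) in oleic acid-fed (400 uM added) Drosophila S3 cells treated with a concentration series. 20 uM Triacsin C defined 100% inhibition.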
For orientation: qHTS replaces the single test concentration by a dilution series.
Regarding `COc1ccc(CN2c3cc(S(=O)(=O)N4CCOCC4)ccc3N3CCCC32)cc1` (stereo not drawn), the Potency is 16.4 µM (active) and the cell number change was 1.21%.

Regarding `Cc1cc(C)n2c(SCC#N)nnc2n1`, the Potency entry is “inactive”.

Take `O=C(CCN1C(=O)/C(=C/c2ccccc2)SC1=S)Nc1ccccn1`: the Potency result was “inactive” and the cell number change was -0.917%.

Consider `Cc1ccc2c(COC(=O)c3ccccc3OC(F)F)cc(=O)oc2c1`, for which the Potency entry was “inactive” and the cell number change is 26.6%.

`Cc1cc(C)c2c(CN3CC(C)OC(C)C3)cc(=O)oc2c1C` (stereo not drawn): the Potency result was “inactive” and the cell number change stood at -15.5%.

Turning to `Cc1cc(C)nc(N2CCC(C(=O)NC3CC3)CC2)n1`, the Potency was 0.58 µM (active) and the cell number change worked out at 11.7%.

As to `COc1ccc(NC(=O)COc2ccc3c(c2)CCC3)cc1`, the Potency is 8.2 µM (active).

For `CCCCC(CC)C(=O)Nc1ccc(Nc2ccccc2)cc1` (stereo not drawn), the Potency entry is “inactive” and the cell number change was -8.16%.

As for `CCOC(=O)c1csc(NC(=O)c2cccs2)n1`, the Potency was 20.6 µM (active) and the cell number change was -11.6%.

Consider `Cc1nnc(SCC(=O)N2CCN(S(=O)(=O)c3ccc(Cl)cc3)CC2)n(N)c1=O`, for which the Potency result was “inactive” and the cell number change came to -9.35%.

On to `CCc1c(C(=O)Nc2ccccc2)c(C)[nH]c(=S)c1C#N`, for which the Potency result is “inactive” and the cell number change came out at 16.5%.

For the compound `O=C(O)CCN=CC1=C(O)CC(c2ccccc2)CC1=O` (stereo not drawn), the Potency is 1.03 µM (active) and the cell number change is 15.8%.

For the compound `O=C(NCC(=O)N1CCN(c2ccccc2F)CC1)c1ccc(Br)o1`, the Potency entry is “inactive”.

Take `CCC(C)(C)NC(=O)C(c1ccc(O)cc1)N(CCOC)C(=O)CCC(=O)Nc1nccs1` (stereo not drawn): the Potency result was “inactive” and the cell number change turned out to be -13.3%.

Take `CCc1cc(=O)oc2c(C)c(OCC(=O)N3CCC(C(=O)O)CC3)ccc12`: the Potency result is “inactive” and the cell number change worked out at -9.69%.

In the case of `CCOC(=O)c1c(NC(=O)C2CC2)sc2c1CC(C)(C)OC2`, the Potency result was “inactive” and the cell number change is 0.857%.

Take `CC(C(=O)N1CCc2ccccc21)N1CCN(Cc2ccc(Cl)cc2)CC1` (stereo not drawn): the Potency entry is “inactive” and the cell number change came to -3.17%.

Turning to `O=C(C1=C[C@@H](c2coc3ccccc3c2=O)C[C@@H](OCCCCO)O1)N1CCN(Cc2ccc3c(c2)OCO3)CC1`, the Potency result is “inactive” and the cell number change came to -4.69%.

Regarding `Cc1cccc(C(=O)Nc2nnc(S(=O)(=O)N3CCOCC3)s2)c1`, the Potency entry is “inactive” and the cell number change was -0.612%.

`CCN(CC)CCCNC(=O)c1cn(CC)c2cc(N3CCN(C(=O)c4ccco4)CC3)c(F)cc2c1=O`: the Potency entry was “inactive” and the cell number change was determined as 3.82%.

Regarding `COc1ccc([N+](=O)[O-])cc1NC(=O)c1ccccc1N(C)S(C)(=O)=O`, the Potency entry is “inactive” and the cell number change came out at -12.5%.

With `CCCCOC(=O)c1ccc(Nc2ncnc3nc[nH]c23)cc1`, the Potency entry was “inactive” and the cell number change worked out at 2.99%.

As for `O=C(O)CN1CCCC1=Nc1ccccc1`, the Potency entry is “inactive” and the cell number change turned out to be 7.34%.

For the compound `Cc1cc(NC(=O)CCC(=O)N(CC(=O)NCC2CCCO2)c2ccc(C)c(C)c2)no1` (stereo not drawn), the Potency is 1.03 µM (active) and the cell number change is -10%.

With `CC(C)(C)c1ccc(S(=O)(=O)/N=C2\C=C(NS(=O)(=O)c3ccccc3)C(=O)c3ccccc32)cc1`, the Potency result is “inactive” and the cell number change was determined as -1.8%.

In the case of `CN(C)c1cc(Nc2ccc(O)cc2)c([N+](=O)[O-])c2nonc12`, the Potency result was “inactive” and the cell number change is 4.46%.

Regarding `COc1ccc(S(=O)(=O)N(C)c2ccc(C(=O)N3CCCC3)cc2)cc1`, the Potency result was “inactive” and the cell number change was 18.3%.

With `CCOc1ccc(CN2CCC(=O)NC2=O)cc1`, the Potency entry is “inactive” and the cell number change worked out at -4.82%.

Consider `OCCNc1nc(NCc2ccccc2)c2ccccc2n1`, for which the Potency entry is “inactive” and the cell number change is -3.37%.

For the compound `O=C(NCc1ccc2c(c1)OCO2)C1CCCN(S(=O)(=O)c2cccnc2)C1` (stereo not drawn), the Potency result is “inactive” and the cell number change amounted to 9.61%.

Take `COc1cccc(NC(=O)c2ccn(C)n2)c1`: the Potency result is “inactive” and the cell number change turned out to be -7.57%.

As for `COc1ccc(N(CC(=O)NCc2ccco2)S(=O)(=O)c2ccccc2)cc1`, the Potency result was “inactive” and the cell number change was found to be 3.25%.

Consider `Cc1ccc(NC(=O)CCN2C(=O)C3C4CCC(C4)C3C2=O)cc1[N+](=O)[O-]` (stereo not drawn), for which the Potency result is “inactive” and the cell number change turned out to be -0.215%.

With `O=C(O)c1ccccc1C(=O)N1CCN(c2ccccc2)CC1`, the Potency entry is “inactive” and the cell number change is 0.845%.

For `COC(=O)c1ccc(NC(=O)CCc2nnc3ccc(N4CCC5(CC4)OCCO5)nn23)cc1`, the Potency entry was “inactive” and the cell number change came to -17.4%.

With `O=C(O)c1ccc(-c2nc(-c3ccc(Cl)c(Cl)c3)cs2)cc1`, the Potency result is “inactive” and the cell number change was determined as 6.89%.

Consider `O=C1Nc2ccc(S(=O)(=O)N3CCCC3C(=O)O)c3cccc1c23` (stereo not drawn), for which the Potency result is “inactive” and the cell number change is 2.18%.

Take `COc1cccc(CN2CCNC(=O)C2CC(=O)NCc2cn3cccc(C)c3n2)c1OC` (stereo not drawn): the Potency entry is “inactive” and the cell number change is -8.41%.

Consider `COc1ccccc1CNS(=O)(=O)c1c(C)[nH]c(C)c1C(=O)N1CCCCC1`, for which the Potency was 18.4 µM (active) and the cell number change amounted to -19.3%.

Consider `O=C(NC1=NCCS1)c1cccc(NC(=O)c2ccco2)c1`, for which the Potency result was “inactive”.

As for `COc1ccc(N2CCN(C(=O)COC(=O)c3ccco3)CC2)cc1`, the Potency result was “inactive” and the cell number change is 6.24%.

In the case of `CCCC(=O)Nc1cccc(Oc2ccc3c(c2)C(=O)NC3=O)c1`, the Potency is 1.46 µM (active) and the cell number change is -28.1%.

Turning to `CCCCCC(=O)Nc1cc(N(C)C)nc2ccccc12`, the Potency entry is “inactive” and the cell number change was 6.14%.

On to `CN(CC(=O)Nc1ccccc1Cl)C(=O)Cn1nnc(-c2ccc(F)cc2)n1`, for which the Potency entry was “inactive”.

Regarding `Cc1cc(C)cc(NC(=S)N2CCC(N(C)CC3CCCO3)CC2)c1` (stereo not drawn), the Potency entry was “inactive” and the cell number change turned out to be 11.9%.

Regarding `O=C(N/N=C/c1ccncc1)c1ccc2c(c1)OCO2`, the Potency result is “inactive” and the cell number change is -3.13%.

With `Cc1cc(Br)cc(C)c1NC(=O)c1ccc(C#N)cc1F`, the Potency entry was “inactive” and the cell number change was determined as 3.82%.

Consider `O=C(CCCN1C(=O)/C(=C/c2ccccc2)SC1=S)N1CCOCC1`, for which the Potency entry is “inactive” and the cell number change is 15.4%.

For `COc1cc(/C=C/C(=O)NC(C)C2CC3CCC2C3)cc(OC)c1OC` (stereo not drawn), the Potency is 2.91 µM (active) and the cell number change worked out at 13.5%.

In the case of `Cc1ccc(C)c(C2C(=O)c3ccccc3C2=O)c1`, the Potency entry was “inactive” and the cell number change is -8.26%.

On to `CCOc1cc(/C=C2\COc3ccccc3C2=O)cc(Br)c1OCC(=O)N(C)C`, for which the Potency entry is “inactive” and the cell number change was found to be 21.8%.

On to `C1CCCCCC(NCCN2CCNCC2)CCCCC1`, for which the Potency entry was “inactive” and the cell number change came to 2.58%.

`CCOC(=O)c1ccc(CNC(=O)C(Cc2c[nH]c3ccccc23)NC(C)=O)o1` (stereo not drawn): the Potency result was “inactive”.

As for `Brc1ccc(CSc2nnc(-c3ccco3)o2)cc1`, the Potency result is “inactive” and the cell number change was -8.74%.

For `COc1ccccc1CN(C)C(=O)C(c1ccccc1)c1ccccc1`, the Potency is 20.6 µM (active) and the cell number change was 14.8%.

As for `S=C1NCCOCCNC(=S)NCCOCCOCCN1`, the Potency result was “inactive” and the cell number change was 28%.

`Cc1ccc(NC(=O)Nc2nc3ccc(S(C)(=O)=O)cc3s2)cc1`: the Potency entry is “inactive” and the cell number change is 0.9%.

In the case of `Cc1cccc(NC(=O)/C=C/c2ccc([N+](=O)[O-])s2)c1`, the Potency is 20.6 µM (active) and the cell number change is -28.2%.

On to `O=C(Nc1nncs1)c1ccc2c(c1)OCO2`, for which the Potency was 4.61 µM (active) and the cell number change was 11.7%.

In the case of `COc1cccc(NC(=O)c2ccc3nc(C)sc3c2)c1`, the Potency entry is “inactive” and the cell number change stood at 0.275%.

With `COc1ccc(S(=O)(=O)NCC2CCCN(C(=O)CC3CCCC3)C2)cc1` (stereo not drawn), the Potency entry is “inactive” and the cell number change is -9.37%.

With `Cc1ccc(S(=O)(=O)N2CCC(C(=O)OCC(=O)N3CC(=O)Nc4ccccc43)CC2)cc1`, the Potency entry is “inactive” and the cell number change was determined as 8.87%.

(Values after PubChem BioAssay AID2685 (National Center for Advancing Translational Sciences (NCATS), 2010).)
